Screen size: about 50,000 compounds; about 800 (1.6%) showed an effect of 50% or more. The sample holds strong results, similar compounds and a random draw of the others, so the mix is not that of the screen.

The target in the experiment is Bcl-2-like protein 10 (Homo sapiens) (UniProt Q9HD36). Nature of the experiment: Phenotype converters, Bcl-B/TR3 peptide binding displacement, primary biochemical FP (AID 1240).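 Further: 0% = Bcl-B with tracer peptide and DMSO and 100% = tracer peptide lacking Bcl-B.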 To be noted: GST-Bcl-B / FITC-TR3 peptide fluorescence polarization; stronger effect = higher value; compound at 3.75 mg/L. Background: Fluorescence polarisation rises when a labelled molecule tumbles more slowly, as on binding a larger partner.
Sequence of Bcl-2-like protein 10 (Homo sapiens) (Q9HD36 whole entry, looked up): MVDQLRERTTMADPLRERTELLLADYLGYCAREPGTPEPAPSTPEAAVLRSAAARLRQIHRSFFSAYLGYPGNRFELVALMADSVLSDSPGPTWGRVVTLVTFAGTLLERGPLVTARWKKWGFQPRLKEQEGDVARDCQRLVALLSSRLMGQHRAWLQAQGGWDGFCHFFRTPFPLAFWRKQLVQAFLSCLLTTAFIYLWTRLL
On to `COc1ccc(NC(=O)c2ccc(N(Cc3ccc(Cl)cc3)S(C)(=O)=O)cc2)c(OC)c1`, for which the displacement is 26.7%. `COc1cccc(-c2csc(/C(C#N)=C/c3ccc(C)o3)n2)c1`: the displacement is -113%.

`CCOC(=O)NC(NC(=O)OCC)c1cccc([N+](=O)[O-])c1`: the displacement was -5.1%. In the case of `Cc1cc(C)cc(N2C(=O)NC(=O)/C(=C\c3cc(Br)ccc3OCC(=O)O)C2=O)c1`, the displacement amounted to -7.4%. On to `O=C(N/N=C/c1cccs1)C1CC(=O)N(c2ccccc2)C1` (stereo unspecified), for which the displacement turned out to be 25%. Consider `COc1cc(OC)cc(C(=O)Nc2ccc(-c3nc4cc(C)cc(C)c4o3)cc2)c1`, for which the displacement was 55.3%. The figure for `C=C(NC(C)=O)C(=O)c1ccc([N+](=O)[O-])cc1` is 18.9%; for `Fc1ccc(-c2nnn(Cc3c(F)cccc3Cl)n2)cc1` it is -6.4%; for `O=c1/c(=C/c2ccc3c(c2)OCO3)sc2nc3ccccc3n12` it is 69.3%. In the case of `Cc1ccsc1/C=C(/C#N)c1nc(-c2ccc(Br)cc2)cs1` it was 132%; in that of `Nc1c(Cl)cc2c(c1Oc1ccccc1)C(=O)c1ccccc1C2=O`, 8.6%. `COc1cc(C(=O)Nc2ccc(Br)cn2)cc(OC)c1OC`: the displacement was -1.3%. As to `O=[N+]([O-])c1cccc(Cl)c1N1CCN(CCO)CC1`, the displacement is 89.3%. On to `COc1cc(CN2CCN(Cc3ccccn3)CC2)cc(OC)c1OC`, for which the displacement was -5.1%. Turning to `CCC(=O)Oc1cc2oc(=O)c(CC)c(C)c2cc1CC`, the displacement was 10.1%. In the case of `Cc1ccccc1OCCn1cc(C=C2C(=O)NC(=S)NC2=O)c2ccccc21` it was 6.1%; in that of `C=CCN1C(=O)/C(=C\c2cccc(OCc3cccc4ccccc34)c2)SC1=S`, 15.9%. In the case of `COc1ccc(-n2nc3cc(C)c(NC(=O)c4ccco4)cc3n2)cc1`, the displacement stood at 5.1%. Turning to `CN1C(=O)/C(=C\c2ccccc2OCCOc2ccc(Br)cc2)SC1=S`, the displacement is 2.3%. `CCOC(=O)c1cc(CC)sc1NC(=O)c1cc([N+](=O)[O-])ccc1N1CCN(CC)CC1`: the displacement amounted to -2.3%. Take `CCOC(=O)C1=C(C)N=c2s/c(=C\c3ccc(C)o3)c(=O)n2C1c1ccc(SC)cc1` (stereo unspecified): the displacement is 65.3%. Consider `CCc1ccc(-n2c(C)cc(/C=C3/SC(=S)NC3=O)c2C)cc1`, for which the displacement was 63%. For `CCOP(=O)(OCC)/C(=C(\NC(=O)c1ccccc1)C(=O)Nc1ccccc1C(F)(F)F)c1ccccc1`, the displacement is 12.2%. With `N/C(=N\c1nc2ccccc2o1)NC(=O)c1ccccc1`, the displacement came to -10.3%. The figure for `COc1ccc(Cl)cc1NS(=O)(=O)c1cccc([N+](=O)[O-])c1` is 72.8%; for `COc1c(Br)cc(Br)cc1/C=c1\sc2nc3ccccc3n2c1=O` it is 21.9%. Consider `CCCCCOC(=O)C1=C(C)NC(=O)NC1c1ccc(Br)cc1` (stereo unspecified), for which the displacement was found to be 8.5%. In the case of `CC1=C(C(=O)Nc2ccccc2)C(c2ccccc2Br)NC(=S)N1` (stereo unspecified) it was -1.9%; in that of `Nc1ccc2c(c1)C(=O)c1ccccc1C2=O`, 6.9%. `O=C(Cc1ccccc1)Nc1ccc(Cl)c(-c2nc3ncccc3o2)c1`: the displacement was 7.3%. `O=c1/c(=C\c2ccc(OCc3cccc4ccccc34)cc2)sc2nc3ccccc3n12`: the displacement amounted to 11.6%. For `Cc1ccc(C(=O)NC(NC(=S)Nc2cccc3ccccc23)C(Cl)(Cl)Cl)cc1` (stereo unspecified), the displacement was found to be 54.9%. `O=C(CSc1ccccn1)Nc1ccc(F)cc1`: the displacement was -11.4%.

Take `COC(=O)C1=NN(C(C)=O)C(O)(c2ccccc2)C1` (stereo unspecified): the displacement worked out at 2.1%. Turning to `CCn1cc(/C=C2\C(=O)NC(=O)N(c3ccc(Cl)cc3)C2=O)c2ccccc21`, the displacement was found to be -18.6%. In the case of `COc1ccc(OCC(=O)Nc2ccc(OC)c(OC)c2)cc1` it was -4.2%; in that of `O=c1cc(=O)n(-c2ccccc2)c2ccccc12`, -0.3%.

In the case of `O=[N+]([O-])c1ccc2oc(-c3ccccc3)nc2c1`, the displacement came out at 5%. `O=C1c2ccc(Oc3ccc4c(c3)C(=O)N(Cc3cccnc3)C4=O)cc2C(=O)N1Cc1cccnc1`: the displacement amounted to -7%. Regarding `O=C1N/C(=N\N=C\c2ccccc2F)SC1Cc1ccccc1[N+](=O)[O-]` (stereo unspecified), the displacement is 7.3%.

Regarding `COc1cccc(OCCCCS)c1`, the displacement was 10%. `CCOC(=O)c1c(NC(=O)CC2Nc3ccccc3NC2=O)sc2c1CCCC2` (stereo unspecified): the displacement was determined as 130%. For `CC(=O)NCCN=Cc1cc2n(c1O)-c1ccccc1C2=O`, the displacement was 167%.

For the molecule `COc1ccc(C(=O)N2CCN(Cc3cccc4ccccc34)CC2)cc1OC`, the displacement is -5.2%. For `O=c1[nH]c(=O)n(Cc2ccc(F)cc2)c(O)c1/C=C1/C=CC=N1`, the displacement is 32%. With `C=CCNC(=O)c1ccc(OCc2ccccc2)cc1`, the displacement was 10.2%. The figure for `CCc1ccc2oc(-c3cccc(NC(=O)c4ccc5c(c4)OCCO5)c3)nc2c1` is 0.9%. As to `Cc1ccccc1NC(=O)CCCN1C(=O)/C(=C/c2cccc3c2OCO3)SC1=S`, the displacement stood at 94.9%. On to `CCOC(=O)C1=C(O)/C(=C/c2ccc(N(C)C)cc2)SC1=Nc1cccc(Cl)c1`, for which the displacement amounted to -53.7%. In the case of `CCOC(=O)c1sc(NC(=O)c2ccc(Cl)cc2Cl)nc1C` it was 17%; in that of `C=C1CSc2nc(=O)c3c4c(sc3n21)CCC4`, 11.7%. Take `Cc1cc(C)c2oc(-c3ccc(C)c(NC(=O)c4ccc(Br)o4)c3)nc2c1`: the displacement came to -3.8%. Take `Cc1no[n+]([O-])c1COc1ccc(C=C2C(=O)NC(=O)NC2=O)cc1`: the displacement is 2.5%. For the molecule `O=c1[nH]c(=O)n(-c2ccccc2Cl)c(O)c1C=Nc1ccc(Cl)cc1`, the displacement amounted to 18.6%. Turning to `Cc1nc2ccccc2n1C(=O)c1ccco1`, the displacement was determined as -3.1%. As for `Cc1cc(C)nc(NS(=O)(=O)c2ccc(N/C=C\C(=O)c3ccc4ccccc4c3)cc2)n1`, the displacement turned out to be 14.7%. In the case of `Cc1no[n+]([O-])c1COc1ccc(/C=C2\NC(=S)NC2=O)cc1` it was -73.2%; in that of `COc1ccc(/C=C2/SC(=O)N(CNc3ccc(Br)cc3C)C2=O)c(OC)c1`, 31.7%; in that of `COC(=O)c1ccc(C(=O)OC)c(NC(=O)Cc2ccccc2[N+](=O)[O-])c1`, 14.7%. On to `O=C(NC1CCCCC1)c1ccc2nc3ccccc3nc2c1`, for which the displacement stood at 81.5%. For the molecule `CCOC(=O)C1=C(C)N=c2s/c(=C/c3ccc(C)cc3)c(=O)n2C1c1ccccc1` (stereo unspecified), the displacement came out at 2.5%.

For the origin of these results see PubChem BioAssay AID1240 (Sanford-Burnham Center for Chemical Genomics, 2008).
